Screens (PubChem BioAssay)
Compounds with a hit are over-represented: about 18% of the library has one in this group of screens.
TDP1 inh – inhibitors of human tyrosyl-DNA phosphodiesterase TDP1; Q9NUW8; recombinant TDP1, AlphaScreen DNA substrate cleavage; Potency, µM (series often up to 130 µM), without a hit: top-dose activity change, negative = inhibition, hits mostly inhibitors; 0.28% of 350,000 active; AID 485290; note: potency is the fitted concentration of half-maximal effect; nearly all actives have a fitted effect of over 40% in size
Target sequence (Q9NUW8 whole entry, looked up): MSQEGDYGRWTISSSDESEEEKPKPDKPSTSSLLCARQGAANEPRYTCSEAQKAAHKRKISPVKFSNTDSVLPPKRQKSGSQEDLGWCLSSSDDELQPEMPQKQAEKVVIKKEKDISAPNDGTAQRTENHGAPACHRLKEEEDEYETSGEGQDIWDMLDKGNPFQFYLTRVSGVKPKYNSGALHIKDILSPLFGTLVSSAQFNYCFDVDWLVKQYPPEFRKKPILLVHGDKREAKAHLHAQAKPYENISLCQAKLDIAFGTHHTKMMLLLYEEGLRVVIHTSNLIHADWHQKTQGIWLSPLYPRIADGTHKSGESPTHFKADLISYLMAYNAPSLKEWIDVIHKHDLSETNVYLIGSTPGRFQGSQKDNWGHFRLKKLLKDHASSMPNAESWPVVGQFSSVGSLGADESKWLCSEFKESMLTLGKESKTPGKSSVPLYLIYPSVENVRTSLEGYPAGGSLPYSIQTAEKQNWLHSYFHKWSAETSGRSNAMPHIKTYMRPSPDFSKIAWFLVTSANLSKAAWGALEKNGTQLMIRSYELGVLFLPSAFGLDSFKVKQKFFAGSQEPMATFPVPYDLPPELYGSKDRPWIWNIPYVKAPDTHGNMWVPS
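Recombinant human Tdp1 (E. coli-expressed, 1 nM final) preincubated with compounds 15 min at room temperature, then 5'-biotin/3'-phosphotyrosine-FITC DNA substrate (15 nM final) added for 5 min. AlphaScreen beads (10 ug/ml final) added 10 min; cleavage lowers signal.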
DT40 TDP1 no CPT – qHTS for Inhibitors of human tyrosyl-DNA phosphodiesterase 1 (TDP1): qHTS in cells in absence of CPT; DT40 Tdp1-/- hTDP1 cells, no CPT, ATP luminescence, 48 h; Potency, µM (top dose mostly 46.2 µM), for the others: top-dose activity change, negative = growth inhibition, most hits filed as inhibitors; 15% of 420,000 active; AID 686978, 2013; note: potency is the fitted concentration of half-maximal effect; nearly all actives have a fitted effect of over 55% in size
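Seeded 400 DT40-hTDP1 cells/well (vehicle DMSO, no 20 nM CPT); pinned compounds; ≥48 hr at 37 °C; CellTiter-Glo luminescence as viability measure.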
IL-1B inflam inh – inhibitors of inflammasome signaling (IL-1 beta secretion). activity change, % at 57.5 µM. AID 743279. 4.7% of 360,000 active. THP-1 LPS/ATP IL-1B secretion, AlphaLISA, 16 h; hits give low values; in the data active = activity change below about -50%; inconclusive = mostly about -30% to -49%
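THP-1 cells pretreated 1 hr with compounds (up to 57.5 uM final), then stimulated with LPS (250 ng/mL final) plus ATP (1.25 mM final); secreted IL-1B measured by AlphaLISA after 16 hr, decreased signal indicating inhibition.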
DT40 TDP1 CPT – growth inhibition of DT40 Tdp1-/-;hTDP1 cells with camptothecin (screen for TDP1 inhibitors). 12% of 420,000 active. chicken DT40 Tdp1-/-;hTDP1 cells + 20 nM CPT, ATP luminescence, 48 h. Potency, µM (titrated, usually from 46.2 µM), inactives show top-dose activity change, negative = growth inhibition, actives largely listed as inhibitors. AID 686979; note: potency is the fitted concentration of half-maximal effect; nearly all actives have a fitted effect of over 55% in size
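Cell growth measured by CellTiter-Glo luminescence after a minimum 48 h, 37 C compound exposure with 20 nM CPT in Tdp1-knockout DT40 cells stably expressing hTDP1, seeded 400/well; qHTS titration format.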
Six1-Eya2 inh – Six1/Eya2 interaction inhibition. AlphaScreen GST-Six1/His-Eya2 binding, biochemical; hits give low values. AID 651725. 0.56% of 360,000 active. activity change, % (no concentration beside the values). Q15475+O00167; in the data active = activity change below about -65%; inconclusive = mostly about -30% to -63%
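AlphaScreen with GST-Six1 and His-Eya2 (5X mix: 250 nM and 500 nM), glutathione donor and nickel acceptor beads; buffer 50 mM Tris pH 8.0, 300 mM NaCl, 1 mM TCEP; 1 h at 37 C in the dark.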
CtBP-E1A inh – CtBP/E1A binding inhibition; AlphaScreen GST-E1A/His-CtBP binding, 1536-well; hits give low values; activity change, % (concentration not given with the values); 0.49% of 340,000 active; in the data active = activity change below about -65%; inconclusive = mostly about -30% to -63%
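In 5 uL wells, 23 nL compound meets equimolar GST-E1A and His-CtBP (5X stock 125 nM each) for 2 h, 37 °C. Beads (5X, 50 ug/mL) then 1 h, 37 °C, dark.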
An asterisk follows results filed as active; u = inconclusive; x = not tested or not shown; [ ] = dose if it differs, or a comment. Unless noted, calls come from the whole dose curve; as a rule, active = well fitted curve in the direction sought with a large enough effect; inconclusive = small, poorly fitted or top-dose-only effect, or another doubt; inactive = no such curve, though single readings can be large; an effect the other way counts as inactive or inconclusive. % is set by controls: 0 for no effect and ±100 for the full control effect.

SMILES | TDP1 inh | DT40 TDP1 no CPT | IL-1B inflam inh | DT40 TDP1 CPT | Six1-Eya2 inh | CtBP-E1A inh
Cc1ccc(C2NC(c3ccc(C)cc3)C([N+](=O)[O-])C(C)(C)C2[N+](=O)[O-])cc1 (stereo unspecified) | 6% | -9% | -12 | -22% | -9 | -9
Cc1ccccc1NC(=O)c1cc([N+](=O)[O-])ccc1NCCN1C(=O)CCC1=O | 0% | -23% | -4 | 2% | -3 | -10
Cc1ccnc(NC(=O)c2ccc(C(=O)c3ccccc3)cc2)c1 | x | 21µM* | -17 | 18µM* | -6 | -4
CCOc1ccc(NC(=O)C(Cc2ccccc2)N2C(=O)c3cccc4cccc(c34)C2=O)cc1 (stereo unspecified) | x | 8.2µM* | 93 | 12µM* | 17 | 3
O=C(Nc1ccc(N2CCCCC2)cc1)c1cncc(Br)c1 | -2% | u | 0 | u | -13 | -13
COc1ccc(NC(=O)Nc2nnc(N(CC(C)C)CC(C)C)s2)c(OC)c1 | 9% | 18µM* | x | u | x | x
Cc1cnc2c(C)cccc2c1C | x | 0.22µM* | x | -129% | x | x
CC1(C)CC(=O)C(C(=O)/C=C/c2ccco2)C(=O)C1 | 6% | 21µM* | -14 | 15µM* | 1 | x
COc1ccccc1N(Cc1ccccc1)S(=O)(=O)c1cccc(C(=O)O)c1 | -3% | 9% | 23 | 4% | 1 | 6
Cc1ccc(O)c(NC(=S)NC(=O)c2ccc(-c3ccc(Cl)cc3)o2)c1 | x | 26µM* | -5 | 23µM* | -22 | -8
O=C1Nc2ccc(S(=O)(=O)NCC3CCCO3)c3cccc1c23 (stereo unspecified) | -3% | -23% | 39 | -5% | -1 | x
Cc1cccc(C(=O)O/N=C(\N)Cc2ccc([N+](=O)[O-])cc2)c1 | 9% | -22% | -7 | 26µM* | -7 | -5
O=C(NCc1ccco1)c1cc(S(=O)(=O)N2CCCCC2)ccc1Cl | -4% | u | -3 | -14% | 0 | x
O=C(Nc1ccccc1)OCCOc1ccccc1Br | x | 4% | -11 | u | 9 | -1
COc1ccc(CC(=O)NCc2nnc(SCCOc3ccccc3)n2C)cc1 | 7% | u | -25 | u | -16 | -8
Cc1ccc(-c2c[n+](CC(=O)c3ccc(Br)cc3)c3n2CCCCC3)cc1 | 7% | 1.6µM* | -95* | 1.5µM* | -2 | 0
CC(C)CCN1C(=O)CC(NNC(=O)c2ccc(S(=O)(=O)N3CCCC3)cc2)C1=O (stereo unspecified) | 3% | -7% | 4 | -1% | 4 | x
N#Cc1c(SCC(N)=O)nc2c(c1-c1ccc(O)cc1)CCCC2 | 5% | -6% | 36 | -12% | -2 | 0
Nc1nonc1-n1nnc(C(=O)N/N=C/c2cccc(Cl)c2)c1CN1CCCC1 | x | -23% | 10 | -3% | 2 | -1
COc1cccc(NC(=O)C2(C)CCN2Cc2ccccc2OC(F)F)c1 (stereo unspecified) | x | 16µM* | -13 | 21µM* | -4 | 5
COc1cccc(C(=O)N2CCCC(c3nc(SCCN4CCOCC4)ncc3C)C2)c1 (stereo unspecified) | x | 16µM* | x | u | x | x
Cn1c(N2CCOCC2)c(C#N)c2ccccc21 | x | u | 0 | -15% | 1 | x
CCOc1ccccc1C(=O)N[C@H](C(=O)OCc1cc([N+](=O)[O-])cc2c1OCOC2)C(C)C | -3% | 16µM* | -21 | u | -14 | -4
Cc1ccc(-n2c(=O)[nH]c3sc4c(c3c2=O)CCNC4)cc1C | 6% | 1% | x | u | x | x
O=C(NC(=S)NC1CCCCC1)c1ccccc1 | 9% | u | 21 | -28% | 0 | -3
SMILES | TDP1 inh | DT40 TDP1 no CPT | IL-1B inflam inh | DT40 TDP1 CPT | Six1-Eya2 inh | CtBP-E1A inh
CCCCNC(=O)c1nc(C2CCN(S(=O)(=O)c3ccc(Cl)cc3)CC2)oc1-c1ccccc1 | x | 7.3µM* | 0 | 7.3µM* | 3 | -4
Cc1ccc(NC(=O)CN2C(=O)S/C(=C\c3cccn3-c3cccc(C(=O)O)c3)C2=O)c(C)c1 | 50µM* | -7% | 3 | -5% | -8 | 0
Cc1c(C(=O)Nc2ccc(S(=O)(=O)Nc3ncccn3)cc2)oc2ccc(Cl)cc12 | 3% | -16% | -8 | -18% | -2 | 4
CCOc1ccc(CNCc2c(C(=O)O)n(Cc3ccccc3C)c3cc(OC)ccc23)cc1OC | 3% | 1µM* | x | 0.65µM* | x | x
Cc1ccc(S(=O)(=O)N2CCC(C(=O)Nc3ccc(C(C)C)cc3)CC2)cc1 | -1%[56.1 µM] | 15µM* | -4 | 23µM* | -2 | 3
COC(=O)c1ccc(/C=C(\C#N)C(=O)NC(C)c2ccccc2)cc1 (stereo unspecified) | 4% | 10µM* | -97* | 9.2µM* | -7 | -28
COc1cccc(-c2cnc3c(NC=O)cc(-c4ccc(O)c(OC)c4)cn23)c1 | x | 2.3µM* | 40 | -89% | u | -71*
O=C(O)c1cc(NC(=O)c2ccco2)cc(NC(=O)c2ccco2)c1 | -8% | -11% | -3 | -6% | 9 | -1
COc1ccc(CN2CCC(CO)(Cc3ccccc3C(F)(F)F)CC2)c(F)c1 | 5% | 18µM* | u | 16µM* | 1 | 2
C[C@@H]1CN([C@H](C)CO)C(=O)c2c(c3ccccc3n2C)-c2ccccc2CO[C@H]1CN(C)Cc1ccc(C(F)(F)F)cc1 | x | 21µM* | u | u | -16 | -11
COc1cccc(NC(=O)CSc2nc3ccccc3c3nc4ccccc4n23)c1 | 3% | 16µM* | -1 | 12µM* | -5 | 0
COc1cc(/C=N/NC(=O)CC2(C)OCCO2)cc(Br)c1O | 0% | -7% | -3 | -8% | -6 | x
CN1/C(=C\C(=O)c2cccs2)Sc2ccccc21 | x | 10µM* | -14 | u | -12 | 28
O=C1OC(c2ccccc2)=C/C1=C/N1CCOCC1 | 0% | 16µM* | -3 | u | -1 | -3
Cc1ccccc1CN1C(=O)c2ccccc2Sc2ccc(C(=O)NCCc3ccccc3)cc21 | -5% | 21µM* | x | 16µM* | x | x
CN(C)c1ccc(NS(=O)(=O)c2ccc(-c3csnn3)cc2)cc1 | -8% | 13µM* | -5 | u | u | u
N#C/C(=C\c1ccc(-c2nc3ccccc3s2)o1)C(N)=O | 0% | 18µM* | 23 | u | u | -20
